Only some compounds are listed: those with a hit (about 3.5% of all), similar ones and a draw of the others.
TEAD-YAP inh: TEAD-YAP interaction inhibition; HEK-TIYL cells, TEAD-Gal4/YAP UAS-luciferase luminescence; inhibition, % at 9.12 µM; AID 1259422; 640,000 tested, 1.4% active; in the data active = inhibition above about 32%
MITF inh: human MITF inhibition, primary screen; 650,000 tested, 0.91% active; AID 1259374; inhibition, % at 2.6 µM; AlphaScreen MITF homodimerization, bead proximity signal; O75030; in the data active = inhibition above about 50%
FBW7 act: human FBW7 E3 ligase activation, primary screen. AlphaScreen FBW7–phospho-cyclin E peptide binding, activator screen. normalized activity (activation), % at 26.1 µM. 650,000 tested, 0.13% active. Q969H0; in the data active = normalized activity above about 1.9%;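 note: purified mutant Fbw7 with reduced substrate affinity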
GPR151 ag: activates the human receptor GPR151. Q8TDV0. PathHunter beta-arrestin GPR151 cells, luminescence. activation, % at 11.2 µM. 650,000 tested, 1% active; in the data active = activation above about 4.9%
Target sequence (Q8TDV0 whole entry, looked up): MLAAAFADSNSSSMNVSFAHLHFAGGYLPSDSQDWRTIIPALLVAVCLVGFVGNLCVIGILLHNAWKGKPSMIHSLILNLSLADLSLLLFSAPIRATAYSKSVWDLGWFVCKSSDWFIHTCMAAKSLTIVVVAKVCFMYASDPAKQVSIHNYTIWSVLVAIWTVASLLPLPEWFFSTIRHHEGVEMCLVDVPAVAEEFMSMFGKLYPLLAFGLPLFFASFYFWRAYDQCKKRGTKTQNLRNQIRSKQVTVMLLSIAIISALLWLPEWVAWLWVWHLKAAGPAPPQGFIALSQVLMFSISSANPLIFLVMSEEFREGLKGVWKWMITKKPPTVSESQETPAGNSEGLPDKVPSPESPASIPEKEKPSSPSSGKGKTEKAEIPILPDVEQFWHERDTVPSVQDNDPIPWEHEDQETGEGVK
Large screens that a line does not name were inactive.

CCc1ccc(-c2cn3ccccc3n2)cc1	TEAD-YAP inh 69
CC(=O)NC(Cc1cccc2ccccc12)C(=O)N1CCN(C(=O)c2ccc(F)cc2)CC1 (stereo not given)	none
Cc1cc(=O)[nH]c(N/N=C/c2ccc(O)cc2O)n1	MITF inh 75.7
Clc1cccc(-n2ncc3c(NC4CC4)ncnc32)c1	none
O=C(NC12CC3CC(CC(C3)C1)C2)C(F)(F)F	none
FC(F)(F)c1cccc(NCc2cn3cccnc3n2)c1	FBW7 act 2.3
O=C1NN(c2ccc(Br)cc2)C(=O)/C1=C/c1cc2c(cc1[N+](=O)[O-])OCO2	none
FC(F)(F)c1ccc(Cn2cnc3c(NCCOc4ccccc4)nc(-c4ccc(N5CCOCC5)nc4)nc32)cc1	FBW7 act 2.0
Cc1cc(=O)n2nc(N3CCCC3C(=O)NCCCN3CCCC3=O)sc2n1 (stereo not given)	none
CCc1ccc2nc(N3CCC(C(=O)NC4CCCCC4)CC3)sc2c1	TEAD-YAP inh 70
COC(=O)c1cc(Nc2ccccc2OC)c2cc(Cl)ccc2n1	none
N[C@H](C(=O)O)[C@H]1CC1C(=O)O (stereo not given in full)	none (no result: TEAD-YAP inh)
CCOC(=O)C1=C(CSc2nc(CC)c(C)cc2C#N)OC(N)=C(C#N)C1c1cccc(F)c1 (stereo not given)	none
CCOc1ccc(NC(=O)c2ccc(F)c(S(=O)(=O)NCc3ccccc3)c2)cc1	TEAD-YAP inh 37
c1cc(-n2cnc3c(NCCN4CCOCC4)nc(N4CCC(N5CCOCC5)CC4)nc32)cs1	TEAD-YAP inh 42.9
COc1cc(C2C3=C(CCCC3=O)Nc3ccc4nc(C)ccc4c32)cc(OC)c1OC (stereo not given)	none
Cn1c(C2COc3ccccc3O2)nc2ccc(-c3ncnc4[nH]ccc34)cc21 (stereo not given)	FBW7 act 2.8
N[C@H](Cc1ccc(Br)cc1)C(=O)N1CCC(Nc2ccc3cn[nH]c3c2)CC1	none
COc1cc(C(=O)NN=C2CCN(Cc3ccccc3)CC2)cc(OC)c1OC	TEAD-YAP inh 70
Cc1sc(NC(=O)c2ccco2)c(C(c2cccnc2)N2CCCCC2)c1C (stereo not given)	TEAD-YAP inh 41
Cc1cc(C(=O)NNC(=O)C(O)(c2ccccc2)c2ccccc2)cs1	FBW7 act 1.9
O=C(O)CSc1nc2ccccc2n1CC(=O)NC1CCCCC1	FBW7 act 1.9
COc1ccc(N2CCOCC2)cc1Nc1cc(Nc2ccccn2)c(C(F)(F)F)cn1	none
CCOc1ccc(CN(C)C(=O)CCNC(C)=O)cc1	none
COc1ccc(OCCn2cc(/C=C(\C#N)C(=O)NC3CC3)c3ccccc32)cc1	none
O=C(O)c1ccc2c(c1)C(=O)N(c1n[nH]c(-c3cccnc3)n1)C2=O	none
COc1ccc(C(=O)N=c2nc3ccccn3s2)cc1	TEAD-YAP inh 70
Cn1cc(-c2ccnc(NC(=O)Cc3ccc(F)cc3)c2)cn1	TEAD-YAP inh 48
Cc1ccc(C(=O)Nc2ccc(O)cc2C(=O)O)cc1[N+](=O)[O-]	MITF inh 80
CCOC(=O)C1=C(C)N=c2s/c(=C\c3ccc(-c4ccc(C(=O)O)cc4)o3)c(=O)n2C1c1ccc2c(c1)OCO2 (stereo not given)	none
CC1=CC(C)(C)N(S(=O)(=O)c2ccc(C)cc2)c2cc(C)c(C)cc21	TEAD-YAP inh 65
O=C(Cn1ncc2c(=O)oc3ccccc3c21)N1CCN(c2cccc(Cl)c2)CC1	TEAD-YAP inh 41.1
COc1cc(C2C(C#N)=C(N)Oc3c2ccc2ccccc32)cc(Cl)c1O (stereo not given)	TEAD-YAP inh 63.6
Nc1ncc([N+](=O)[O-])c(Oc2ccccc2F)n1	none
COc1cc(CN=Cc2c(O)n(-c3cc(OC)ccc3OC)c(=O)[nH]c2=O)cc(OC)c1	none
CCn1c(C(=O)O)c(CC(=O)NCCCN2CCOCC2)c2ccccc21	none
CCN(CC)C(=O)C1=CC2([N+](=O)[O-])CN(CC(=O)O)CC([N+](=O)[O-])(C1)C2 (stereo not given)	none
Cc1c(S(=O)(=O)N2CCN(c3cccc(C(F)(F)F)c3)CC2)c(=O)n(C)c(=O)n1C	none
CCc1c(C)nc2sc(C(=O)c3ccc(Br)cc3)c(N)c2c1C	none
O=C(CSc1ccc(-c2ccccn2)nn1)Nc1ccc(F)c(F)c1	none
CS(=O)(=O)Nc1ccc(-c2cnc3cccc(Nc4cc(-c5ccccc5)ccn4)c3c2)cc1	FBW7 act 2.4
CCOc1ccc(/C=C2/C(=O)NC(=O)N(C)C2=O)cc1	none
COc1ccc(-c2nc(NCCN3CCOCC3)c3ncn(-c4ccccc4)c3n2)cc1	TEAD-YAP inh 47
O=C(Nn1c(SCC(=O)N2CCN(c3ccccc3)CC2)nc2ccccc2c1=O)c1ccc(F)cc1	none
CC(=O)N(/N=C1\Sc2ccccc2C1=O)c1ccccc1Cl	TEAD-YAP inh 91
COc1ccc(S(=O)(=O)N(CC(=O)O)Cc2ccccc2)cc1C	none
Clc1cccc(Nc2nc3nonc3nc2N2CCCCC2)c1	TEAD-YAP inh 43
CCc1ccc(C(=O)NCc2nnc(SC)n2C(C)C)cc1	none
Cc1ncn(-c2ccc(Nc3ncc4cccc(-c5ncco5)c4n3)cc2)n1	TEAD-YAP inh 70
Cc1ccc(S(=O)(=O)Nc2ccccc2C(=O)Nc2nc(-c3ccc(Br)s3)cs2)cc1	TEAD-YAP inh 53
NC(=O)c1ccccc1Nc1ccnc(Nc2ccc(N3CCOCC3)cc2F)c1	TEAD-YAP inh 38.4
CC1(C)C(=O)NCCN1C(=O)Cn1c(=O)n(Cc2cccs2)c2ncccc21	none
Cc1cnc(Nc2cccc(N(C)C)c2)nc1Nc1ccccc1	TEAD-YAP inh 45.7
CCCc1cc(N2CCN(c3ccc(C(C)=O)cc3)CC2)n2cnnc2n1	TEAD-YAP inh 42
CCC1=NN(C(=O)c2ccccc2O)C(O)(c2ccccc2)C1 (stereo not given)	TEAD-YAP inh 46
O=C(Nc1sccc1C(=O)Nc1cccc([N+](=O)[O-])c1)c1ccco1	TEAD-YAP inh 39.1
Cc1cccc(NC(=O)CCc2nc3cccnc3n2Cc2cccs2)c1	none
O=C(Nc1cnc2cnc(-c3ccc(N4CCOCC4)cc3)cn12)C1CCOC1 (stereo not given)	FBW7 act 2.4
O=C(Oc1cccc(NC(=O)c2ccccc2Cl)c1)c1ccc2c(c1)OCO2	TEAD-YAP inh 60
O=C1N[C@@H](Cc2cnc[nH]2)C(=O)N2CCN(C(=O)NCc3ccccc3)C[C@H]12	none
c1ccc2[nH]c(-c3nc4ccccc4o3)nc2c1	TEAD-YAP inh 84
O=[N+]([O-])c1ccc(NC(=S)NC2CCN(Cc3ccccc3)CC2)cc1	TEAD-YAP inh 34.1
Cc1ccc(C)c(N2CC(C(=O)Nc3c(C)cccc3C)CC2=O)c1 (stereo not given)	none
Cc1cc(/C=N/Nc2ncnc(N)c2[N+](=O)[O-])c(C)n1-c1ccccc1	TEAD-YAP inh 83
O=C(NCCN1CCCCC1)/C(=C/c1ccco1)NC(=O)c1ccccc1	none
Cc1ccc(C2=CC(c3ccc(Cl)cc3)n3nc(CCCO)nc3N2)cc1 (stereo not given)	none
CC(C)N(CCNc1nc(-c2ccc(C(=O)NC3CC3)cc2)nc2c1ncn2-c1ccccc1)C(C)C	none
O=C(O)c1cc(S(=O)(=O)Nc2ccccc2Cl)ccc1O	none
COC(CNC(=O)C(=O)NCC1OCCN1S(=O)(=O)c1cccs1)OC (stereo not given)	none
Cc1cc(Cn2cnc3ccccc32)c(C)cc1Cn1cnc2ccccc21	TEAD-YAP inh 35.9
COc1ccccc1NC(=O)C1=C(C)Nc2nc(CCCO)nn2C1c1ccc(F)cc1 (stereo not given)	none

Screening data deposited in PubChem by The Scripps Research Institute Molecular Screening Center.
